Twelve compounds from PubChem BioAssay can be followed below.

The subject of assay [1] is Plasmodium falciparum Sir2 (PF13_0152, Sir2A). The assay is described as follows: pfSir2 binders on small-molecule microarrays, primary screen, biochemical, small-molecule microarray, 635 nm fluorescence (AID 1098).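 Note: score merges spot fluorescence intensity with its signal-to-noise ratio.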 Particulars: small-molecule microarray binding, fluorescence 635 nm; higher = more signal.
The nature of assay [2]: small-molecule microarray binders of probe aDKK1, primary screen, biochemical, biotinylated probe, 635/667 nm fluorescence (AID 1099).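 Note: score merges 667nm spot fluorescence with signal to noise across triplicate slides; reference of the scale not given here.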 Particulars: higher = more signal.
A short description of assay [3]: small-molecule microarray binders of probe aCHRDL2, primary screen, biochemical, biotinylated probe, 635/667 nm fluorescence (AID 1100). Particulars: higher = more signal.
Assay [4] is described as follows: splicing luciferase reporter signal modulators, primary screen, spliceosome inhibition project, cell-based, HEK293, splice +/- reporter (AID 1101).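 Note: HEK293 cells carrying a splicing-competent luciferase reporter gene; test concentration not given here.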 Particulars: luminescence, 24 h, higher = more signal, called active from +8 up or from −8 down. A general note: In a reporter assay the amount or activity of a reporter protein is the signal.
For assay [5], the target named is Fibroblast growth factor 10 (Homo sapiens) (UniProt O15520). The assay is described as follows: FGF10 binders on small-molecule microarrays, primary screen, biochemical, small-molecule microarray, 635 nm fluorescence (AID 1102). Particulars: FGF10 binding, fluorescence 635 nm, higher = more signal.
The subject of assay [6] is glycogen synthase kinase-3 (GSK3A per assay name; protocol says GSK3B). The assay can be described thus: GSK3 binders on small-molecule microarrays, primary screen, biochemical, small-molecule microarray, 635 nm fluorescence, GSK3A (AID 1103). Note: the record names both GSK3A and GSK3B. Particulars: small-molecule microarray binding, fluorescence 635 nm; higher = more signal.
In assay [7] the target is Epidermal growth factor receptor (Homo sapiens) (UniProt P00533). The assay is described as follows: EGFR binders on small-molecule microarrays, primary screen, biochemical, small-molecule microarray, 635 nm fluorescence (AID 1104).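 Note: score merges 667 nm emission intensity with spot signal to noise over triplicate slides.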 Particulars: EGFR binding, higher = more signal.
Assay [8] addresses Follistatin-related protein 3 (Homo sapiens) (UniProt O95633). The assay can be described thus: FSTL3 binders on small-molecule microarrays, primary screen, biochemical, small-molecule microarray, 635 nm fluorescence (AID 1105).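 Note: score merges emission near 667 nm and signal to noise per printed spot across three slides.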 Particulars: FSTL3 binding, higher = more signal.
Assay [9] addresses Dickkopf-related protein 1 (Homo sapiens) (UniProt O94907). The assay can be described thus: DKK1 binders on small-molecule microarrays, primary screen, biochemical, small-molecule microarray, 635 nm fluorescence scan (AID 1106).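 Note: score merges emission near 667 nm with signal to noise over three replicate slides.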 Particulars: DKK1 binding, higher = more signal.
For assay [10], the system named is Inhibin beta A chain (activin A). The assay is described as follows: INHBA (activin A) binders on microarrays, primary screen, biochemical, small-molecule microarray, 635 nm fluorescence scan (AID 1107).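 Note: mouse activin A protein probed at 4.33 µg/mL on printed slides; score merges bound-protein fluorescence near 667 nm with spot signal-to-noise.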 Particulars: small-molecule microarray binding, higher = more signal.

Active and inactive are the calls of the source.

Sequence of Fibroblast growth factor 10 (Homo sapiens) (O15520 whole entry, looked up): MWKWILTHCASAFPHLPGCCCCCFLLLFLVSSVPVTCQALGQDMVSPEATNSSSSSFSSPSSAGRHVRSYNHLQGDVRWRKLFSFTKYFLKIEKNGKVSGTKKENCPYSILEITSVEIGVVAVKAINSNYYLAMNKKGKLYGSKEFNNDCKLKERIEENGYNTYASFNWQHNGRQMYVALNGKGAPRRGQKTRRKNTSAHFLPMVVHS
Sequence of Dickkopf-related protein 1 (Homo sapiens) (O94907 whole entry, looked up): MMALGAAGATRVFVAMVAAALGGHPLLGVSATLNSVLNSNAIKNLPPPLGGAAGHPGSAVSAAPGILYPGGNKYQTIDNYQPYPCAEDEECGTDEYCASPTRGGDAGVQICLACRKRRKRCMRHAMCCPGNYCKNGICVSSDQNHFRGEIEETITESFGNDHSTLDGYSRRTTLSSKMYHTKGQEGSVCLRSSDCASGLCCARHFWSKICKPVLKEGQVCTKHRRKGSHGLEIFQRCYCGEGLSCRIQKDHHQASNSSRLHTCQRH
Sequence of Epidermal growth factor receptor (Homo sapiens) (P00533 whole entry, looked up): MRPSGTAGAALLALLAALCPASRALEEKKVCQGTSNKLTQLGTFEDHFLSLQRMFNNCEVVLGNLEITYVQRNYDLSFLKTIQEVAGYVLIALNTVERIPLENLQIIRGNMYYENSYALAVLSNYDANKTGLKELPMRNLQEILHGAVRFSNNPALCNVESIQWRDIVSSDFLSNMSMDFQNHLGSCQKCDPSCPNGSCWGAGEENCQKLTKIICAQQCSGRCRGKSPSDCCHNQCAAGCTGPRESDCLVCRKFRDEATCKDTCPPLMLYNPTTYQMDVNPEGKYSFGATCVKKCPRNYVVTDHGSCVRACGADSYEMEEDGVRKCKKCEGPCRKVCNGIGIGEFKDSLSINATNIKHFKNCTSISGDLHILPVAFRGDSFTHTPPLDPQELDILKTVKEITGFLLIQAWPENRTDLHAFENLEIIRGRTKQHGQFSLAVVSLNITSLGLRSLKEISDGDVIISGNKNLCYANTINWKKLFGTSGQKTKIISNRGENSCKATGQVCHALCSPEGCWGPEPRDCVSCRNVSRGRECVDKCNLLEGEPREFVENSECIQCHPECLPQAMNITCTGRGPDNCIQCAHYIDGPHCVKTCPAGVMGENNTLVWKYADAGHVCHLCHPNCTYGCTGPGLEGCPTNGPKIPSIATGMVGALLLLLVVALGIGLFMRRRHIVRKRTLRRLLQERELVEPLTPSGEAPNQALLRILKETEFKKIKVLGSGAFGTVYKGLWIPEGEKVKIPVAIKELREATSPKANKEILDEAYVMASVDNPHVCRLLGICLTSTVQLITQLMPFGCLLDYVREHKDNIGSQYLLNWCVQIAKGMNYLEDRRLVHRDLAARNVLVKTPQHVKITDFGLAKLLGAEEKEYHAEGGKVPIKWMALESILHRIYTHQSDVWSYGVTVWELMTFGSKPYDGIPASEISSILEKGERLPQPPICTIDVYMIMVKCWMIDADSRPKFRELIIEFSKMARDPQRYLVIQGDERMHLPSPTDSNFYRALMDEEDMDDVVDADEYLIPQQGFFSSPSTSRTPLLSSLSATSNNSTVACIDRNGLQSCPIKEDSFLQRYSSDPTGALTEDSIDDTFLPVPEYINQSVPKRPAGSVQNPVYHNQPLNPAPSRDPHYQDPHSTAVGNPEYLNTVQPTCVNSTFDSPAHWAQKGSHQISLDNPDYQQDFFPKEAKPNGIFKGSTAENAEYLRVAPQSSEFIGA
Sequence of Follistatin-related protein 3 (Homo sapiens) (O95633 whole entry, looked up): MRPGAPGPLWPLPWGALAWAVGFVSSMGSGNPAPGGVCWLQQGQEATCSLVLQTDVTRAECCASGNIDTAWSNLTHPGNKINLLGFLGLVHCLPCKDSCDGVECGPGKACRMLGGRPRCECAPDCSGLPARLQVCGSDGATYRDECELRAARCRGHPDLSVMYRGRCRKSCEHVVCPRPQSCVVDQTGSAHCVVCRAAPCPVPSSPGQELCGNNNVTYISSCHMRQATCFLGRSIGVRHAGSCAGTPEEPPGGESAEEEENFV

Regarding `CCN(CC)c1ccc(N2CC=CC34O[C@@H]5/C=C\CCC(C)OC(=O)C5[C@H]3C(=O)N(CCCCCCO)[C@@H]4C2=O)cc1` (stereo not given in full), the composite z-score in assay [1] is 0.586; in assay [2], -0.331; in assay [3] it was 0.0224; in assay [5] it was -0.0455; in assay [6] it was -0.624; in [7], -0.782. For the same compound, the composite z-score in assay [8] was -0.622; in assay [9], -0.471; in [10] it was 1.04. In [4], the z-score is 0.449 (inactive).

Turning to `O=C1OCC=C[C@H]2OC34C=CCN(c5ccc(Cl)cc5)C(=O)[C@H]3N(CCCO)C(=O)[C@@H]4[C@@H]12` (stereo not given in full), the composite z-score was -0.0096 in assay [1]; -0.477 in [2]; 0.673 in assay [3]; -0.742 in assay [5]; -1.19 in assay [6]; -0.781 in assay [7]. The composite z-score in assay [8] is -0.551; in assay [9], -1.32; in assay [10], 1.23. Also, in assay [4], the z-score is -0.915 (inactive).

As to `O=[N+]([O-])c1ccc(C[n+]2ccc(CCCO)cc2)o1`, the composite z-score turned out to be 0.513 in assay [1]; 0.762 in assay [2]; 0.805 in assay [3]; 1.54 in [5]; 0.634 in assay [6]; 0.396 in [7]. In addition, the composite z-score in assay [8] is 1.13; in [9], 1.08; in assay [10], 0.918. Moreover, in assay [4], the z-score was 0.115 (inactive).

Regarding `COC(=O)[C@@]1(Cc2ccc(F)cc2)[C@H]2c3cc(C(=O)N(C)C)n(CCc4c[nH]c5ccc(OC)cc45)c3C[C@H]2CN1C(=O)c1ccccc1`, the composite z-score is -0.138 in [1]; 1.76 in assay [2]; 1.31 in [3]; -0.162 in assay [5]; 0.27 in assay [6]; -0.446 in assay [7]. Further, the results for the composite z-score in assay [8], in assay [9] and in assay [10] were -0.108, -1.73 and 0.812, respectively. Besides, in assay [4], the z-score is -2.71 (inactive).

Regarding `COc1ccccc1CN1C(=O)c2ccccc2[C@](Cc2ccccc2I)(C(=O)NCc2ccccc2)[C@@H]1c1ccc(CO)cc1`, the composite z-score in assay [1] was 0.17; in [2], 0.131; in assay [3] it was 0.875; in assay [5] it was 0.184; in assay [6], -0.0893; in [7], -0.593. Moreover, the composite z-score in assay [8] was -0.457; in [9] it was -0.341; in assay [10] it was 0.9. In addition, the z-score in assay [4] was 0.164 (inactive).

Consider `CC(C)[Si]1(C(C)C)O[C@@H](c2ccccc2)c2cc(-c3ccc(-c4ccc(Cl)c(Cl)c4)o3)nc(CCc3ccccc3)c21`, for which the composite z-score in assay [1] was -0.708; in assay [2], 0.147; in assay [3] it was 0.731; in assay [5], -0.707; in assay [6], -0.345; in assay [7], -0.844. For the same compound, the composite z-score in [8] was -1.54; in assay [9], -1.25; in [10], 0.949. In addition, in assay [4], the z-score was 0.428 (inactive).

Regarding `CCN(CC)c1ccc(N2CC=CC34O[C@@H]5C=CCCOC(=O)C5[C@H]3C(=O)N(CCCO)[C@@H]4C2=O)cc1` (stereo not given in full), the composite z-score in assay [1] was -1.99; in [2] it was -0.404; in assay [3] it was -0.373; in assay [5], -0.344; in [6], -0.0608; in assay [7] it was -0.365. In addition, the composite z-score was -0.0243 in assay [8], -0.174 in assay [9] and 1.5 in assay [10]. Moreover, in assay [4], the z-score is -0.542 (inactive).

On to `COc1cc(NN2C(C(O)c3ccccc3)C=CC3C(=O)N(c4ccccc4)C(=O)C32)cc(OC)c1OC` (stereo not given), for which the composite z-score worked out at 1.53 in assay [1]; 0.256 in assay [2]; 0.862 in assay [3]; 1.28 in assay [5]; 1.14 in assay [6]; 0.257 in assay [7]. Further, the composite z-score in assay [8] was found to be 1.47; in [9], 0.0142; in [10], 0.706. Moreover, in [4], the z-score was -0.412 (inactive).

As to `CCCCN1CC=CC23O[C@@H]4C=CCCOC(=O)C4[C@H]2C(=O)N(CCCO)[C@@H]3C1=O` (stereo not given in full), the composite z-score in [1] was -1.07; in assay [2], -0.132; in assay [3] it was -0.114; in assay [5] it was -0.649; in [6] it was -1.12; in [7], -0.597. Moreover, the composite z-score in assay [8] is -0.739; in [9], -0.0604; in assay [10] it was 0.824. Also, the z-score in assay [4] is -1.21 (inactive).

As for `COCCOC(=O)N1C(=O)[C@@]2(c3ccccc31)[C@H](c1ccc(O)cc1)N1[C@H](c3ccccc3)[C@H](c3ccccc3)OC(=O)[C@H]1[C@@H]2C(N)=O`, the composite z-score in assay [1] is 0.394; in [2] it was -0.374; in [3], 0.679; in assay [5], -0.422; in assay [6], -1.11; in [7], -0.608. Moreover, the composite z-score in assay [8] is -0.821; in assay [9], -1.17; in [10], -0.249. Further, the z-score in [4] was 0.435 (inactive).

Regarding `NC(=O)NCC#Cc1ccc2c(c1)[C@]1(C(=O)N2)[C@H](c2ccccc2OCCO)N2[C@H](c3ccccc3)[C@H](c3ccccc3)OC(=O)[C@H]2[C@@H]1C(=O)N1CCCCCCC1`, the composite z-score in [1] was 1.68; in assay [2] it was 2.88; in assay [3], 1.73; in assay [5], 0.91; in assay [6] it was 1.35; in assay [7] it was 1.42. The composite z-score in [8] was found to be 1.6; in assay [9] it was 1.26; in assay [10], 1.88. In addition, the z-score in assay [4] is -0.308 (inactive).

With `CCCC[C@@H]1C[C@H]1[C@@H](NC(=O)c1ccccc1)c1ccc(-c2ccccc2)cc1`, the composite z-score in [1] is -0.616; in [2] it was -0.0102; in assay [3], 0.754; in [5], 0.0096; in assay [6], -0.372; in assay [7], 0.0518. For the same compound, the results for the composite z-score in [8], in assay [9] and in [10] were 0.12, 0.228 and 0.715, respectively. In assay [4], the z-score is -3.53 (inactive).
